Sampled rows, rich in hits. Any-hit rate of the full collection: about 3.5%.
TEAD-YAP inh: TEAD-YAP interaction inhibition, primary screen, TEAD-YAP interaction inhibitor project, luminescence, HEK-TIYL cells; TEAD-Gal4/YAP UAS-luciferase luminescence; inhibition, % at 9.12 µM; 640,000 tested, 1.4% active; AID 1259422, 2018; in the data active = inhibition above about 32%;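 note: 0% = median of test compound wells and 100% = reference inhibitor wells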
MITF inh: MITF inhibitors, primary screen, biochemical, AlphaScreen, human. AlphaScreen MITF homodimerization, bead proximity signal. Microphthalmia-associated transcription factor (Homo sapiens), O75030. AID 1259374, 2018. 650,000 tested, 0.91% active. inhibition, % at 2.6 µM; in the data active = inhibition above about 50%;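 note: 0% = vehicle wells with protein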
GPR151 ag: activators of human GPR151, primary screen, cell-based, PathHunter beta-arrestin, luminescence; G-protein coupled receptor 151 (Homo sapiens), Q8TDV0; PathHunter beta-arrestin GPR151 cells; activation, % at 11.2 µM; 650,000 tested, 1% active; AID 1508602, 2020; in the data active = activation above about 4.9%;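 note: 0% = median of compound wells and 100% = cells with positive control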
FBW7 act: FBW7 E3 ligase activators, primary screen, biochemical, AlphaScreen, human; F-box/WD repeat-containing protein 7 (Homo sapiens), Q969H0; AlphaScreen FBW7–phospho-cyclin E peptide binding, activator screen; normalized activity (activation), % at 26.1 µM; 650,000 tested, 0.13% active; in the data active = normalized activity above about 1.9%;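 note: purified mutant Fbw7 with reduced substrate affinity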
Target sequence (Q969H0 whole entry, looked up): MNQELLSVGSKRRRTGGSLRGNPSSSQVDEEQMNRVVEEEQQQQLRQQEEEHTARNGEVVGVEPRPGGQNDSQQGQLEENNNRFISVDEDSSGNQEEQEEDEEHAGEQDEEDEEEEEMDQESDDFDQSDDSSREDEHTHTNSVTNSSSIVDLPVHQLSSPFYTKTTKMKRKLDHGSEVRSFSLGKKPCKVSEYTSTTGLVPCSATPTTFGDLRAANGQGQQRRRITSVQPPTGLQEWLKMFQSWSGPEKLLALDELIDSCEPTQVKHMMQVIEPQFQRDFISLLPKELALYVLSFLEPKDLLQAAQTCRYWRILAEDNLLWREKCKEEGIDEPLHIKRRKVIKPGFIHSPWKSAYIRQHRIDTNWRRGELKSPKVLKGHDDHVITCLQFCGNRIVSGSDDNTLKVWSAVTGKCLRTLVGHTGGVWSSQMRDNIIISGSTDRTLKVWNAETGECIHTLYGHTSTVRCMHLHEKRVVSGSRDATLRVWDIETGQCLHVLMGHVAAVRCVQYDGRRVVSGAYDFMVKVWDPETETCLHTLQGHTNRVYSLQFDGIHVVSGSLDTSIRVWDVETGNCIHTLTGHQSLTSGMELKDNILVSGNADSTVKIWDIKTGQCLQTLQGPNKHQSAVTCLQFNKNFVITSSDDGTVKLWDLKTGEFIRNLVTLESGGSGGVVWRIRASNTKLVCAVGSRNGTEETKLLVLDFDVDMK
GPR151 conf act: GPR151 activators, triplicate retest, confirmation, cell-based, PathHunter beta-arrestin, luminescence; GPR151 PathHunter beta-arrestin cells, 90 min; % of EA-reagent control over plate median; AID 1508609, 2020; activation, % at 11.2 µM; shares compounds with GPR151 ag; 6,700 tested, under 10 active;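 active = mean percent activation across replicates above the confirmation screen cutoff of 4.91%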
GPR119 counter: GPR119 activators in beta-arrestin cells, counter-screen for GPR151 activator project, cell-based, PathHunter beta-arrestin, luminescence, triplicate; shares compounds with GPR151 ag; 90 min; 0 = compound-well median, 100 = enzyme-acceptor control; activation, % at 11.2 µM; 6,700 tested, 0.3% active; AID 1508611, 2020;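 active = mean percent activation in the counterscreen above 29.09%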;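 note: counterscreen on off-target GPR119 to flag nonselective hits from the GPR151 activator screen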
* = called active by the depositor; . = no result given; ! = not confirmed by another sample.

SMILES | TEAD-YAP inh | MITF inh | GPR151 ag | FBW7 act | GPR151 conf act | GPR119 counter
CCCNC(=O)CSc1nc2ccccc2n1CC(=O)NC1CCCC1 | -8.5 | -26.9 | 7.8* | 0.1 | 0.0 | -1.6
COc1ccc(C2(O)CSC3=C(C#N)C(c4cccc(Cl)c4)CC(=O)N32)cc1OC (stereo not drawn) | -6.8 | -5.6 | -0.6 | -0.1 | . | .
CCOc1ccc(C2Oc3ccc4ccccc4c3C=C2[N+](=O)[O-])cc1OC (stereo not drawn) | -45.8 | 7.5 | 1.4 | -0.1 | . | .
Cc1ccc(NC(=O)c2c(O)c3c([nH]c2=O)CCCC3)cc1 | 2.0 | 2.4 | -0.8 | -0.1 | . | .
C=CCOC(=O)COc1ccc2c(CCC)cc(=O)oc2c1 | 7.0 | 11.9 | 5.8* | 0.1 | -0.9 | -7.6
Cc1c(NC(=O)Cc2ccccc2)cccc1-c1nc2ccccc2[nH]1 | 0.1 | 16.2 | -1.7 | 0.5 | . | .
O=C(Nc1cccc(C(F)(F)F)c1)Nc1nnc(N2CCCC2)s1 | -0.5 | -0.5 | 5.9* | -0.1 | 0.3 | -0.8
Cc1nn2cnc3sc4c(c3c2nc1=O)CCC(C(C)(C)C)C4 (stereo not drawn) | -8.3 | -1.1 | 7.0* | -0.2 | 0.1 | -4.2
CC1=C/C(=N\OS(=O)(=O)c2ccccc2)C(C(C)C)=CC1=O | -8.6 | 19.9 | 8.5* | -0.1 | 0.4 | 20.1
Cc1cccc(C(=O)NCC(=O)NNC(=O)c2ccc(Br)cc2)c1 | -2.5 | -15.5 | -0.6 | 0.2 | . | .
CC(N)C12CC3CC(CC(C3)C1)C2 (stereo not drawn) (tested in a mixture with another compound) | 2.8 | -7.0 | -1.1 | 0.1 | . | .
O=C(c1ccco1)N1CCN(c2nccn3c(-c4ccccc4CO)cnc23)CC1 | -0.5 | -7.5 | -2.3 | -0.3 | . | .
O=c1cc2oc3cc(O)c(O)cc3c(-c3ccccc3)c-2cc1O | 13.2 | 104.4* | 6.2* | -0.2 | -1.3 | 1.7
CCOc1ccc(S(=O)(=O)N2CCN(C)CC2)cc1-c1nc2c(C(C)(C)C)nn(C)c2c(=O)[nH]1 | 3.7 | -6.1 | 5.1* | -0.1 | 0.2 | 9.3
COc1cc(OC)c(OC)cc1CN1CCC(O)CC1 | 16.5 | 21.6 | 1.2 | 0.0 | . | .
O=C(NC1CC1)C(Sc1ccccc1)c1ccccc1 (stereo not drawn) | 0.0 | 6.4 | -2.4 | 0.4 | . | .
O=C(CC1c2ccccc2Oc2ccccc21)Nc1ccccn1 | 25.2 | 16.9 | 0.2 | 0.1 | . | .
CC(C)(O)c1ccccc1CC[C@@H](SCC1(CC(=O)O)CC1)c1cccc(/C=C/c2ccc3ccc(Cl)cc3n2)c1 | -8.1 | 3.6 | 6.7*! | 0.3 | -0.2 | 1.1
COc1ccccc1OCCNC(=O)c1ccc(F)c2ccccc12 | 4.8 | 0.9 | -0.8 | 0.0 | . | .
COc1ccc(C(c2nnnn2C2CCCC2)N2CCN(Cc3ccncc3)CC2)cc1 (stereo not drawn) | -9.1 | -7.1 | -1.1 | 0.0 | . | .
COc1ccc(CCNC(=O)CN2CCC(c3nnc(C(C)C)o3)CC2)cc1OC | 8.5 | 1.1 | -0.6 | 0.4 | . | .
O=[N+]([O-])c1cccc(C2SCCN2S(=O)(=O)c2ccc(Br)cc2)c1 (stereo not drawn) | 4.8 | 12.5 | 5.8* | 0.1 | -0.6 | -17.3
c1ccc(Nc2nc(Nc3ccc(N4CCOCC4)cc3)c3[nH]cnc3n2)nc1 | 10.1 | 5.3 | -1.0 | 0.5 | . | .
Cc1cc(NC(=O)Cn2cnc([N+](=O)[O-])n2)nn1CC(=O)NCc1ccco1 | 1.4 | -0.1 | 5.5* | 0.1 | -0.7 | -11.2
CCOC(=O)c1ccc(SCC2CCCO2)c([N+](=O)[O-])c1 (stereo not drawn) | -61.7 | 4.3 | 1.6 | -0.2 | . | .
Cn1c(=O)c2c(nc(Cl)n2Cc2ccc(Cl)cc2)n(C)c1=O | -6.5 | 7.3 | 10.2* | -0.2 | 0.3 | 2.5
Cc1cc(C)n(CC(C)N2CCC(n3nccc3NC(=O)CCCc3ccccc3)CC2)n1 (stereo not drawn) | 1.4 | 10.8 | 7.2* | 0.0 | 0.8 | -15.3
CC(Oc1cccc(Cl)c1)C(=O)N/N=C/c1ccccc1O (stereo not drawn) | 7.9 | 5.3 | 6.6* | 0.4 | 0.4 | 2.4
O=C(Nc1ccc(Sc2nc3ccccc3s2)c(Cl)c1)c1cc([N+](=O)[O-])ccc1N1CCCCCC1 | -7.8 | -0.1 | -1.5 | 0.1 | . | .
Cc1ccc(NC(=O)C(CC(=O)O)NCc2ccco2)cc1 (stereo not drawn) | -6.0 | -5.5 | 7.6* | 0.1 | -0.5 | 3.0

Screening results (PubChem)
